# Hits are enriched below; roughly 15% of the tested compounds scored in any of these assays.
# RORg inh: inhibitors of mouse ROR gamma transcriptional activity. Potency, µM (doses to about 53.6 µM), inactives show at the top dose activity change, negative = inhibition, most hits filed as inhibitors. Drosophila S2 Gal4-RORgamma UAS-luciferase reporter, 20 h. P51450. AID 2551. hit rate 5.4% among 310,000; note: nearly all actives have a fitted effect of over 60% in size
#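 Read-out: Photinus luciferase luminescence; inhibitors lower reporter signal. Insect Schneider cells with Gal4-ROR gamma fusion under metallothionein promoter, UAS reporter; 700 uM final copper sulfate induction, 20 hr, ambient temperature.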
# 12-LOX inh: inhibitors of human 12S-lipoxygenase ALOX12; hit rate 1.1% among 580,000; Potency, µM (top dose mostly 108 µM), for the others: at the top dose activity change, negative = inhibition, actives largely listed as inhibitors; AID 1671190; purified 12hLO, xylenol orange hydroperoxide absorbance; P18054
# Target sequence (P18054 whole entry, looked up): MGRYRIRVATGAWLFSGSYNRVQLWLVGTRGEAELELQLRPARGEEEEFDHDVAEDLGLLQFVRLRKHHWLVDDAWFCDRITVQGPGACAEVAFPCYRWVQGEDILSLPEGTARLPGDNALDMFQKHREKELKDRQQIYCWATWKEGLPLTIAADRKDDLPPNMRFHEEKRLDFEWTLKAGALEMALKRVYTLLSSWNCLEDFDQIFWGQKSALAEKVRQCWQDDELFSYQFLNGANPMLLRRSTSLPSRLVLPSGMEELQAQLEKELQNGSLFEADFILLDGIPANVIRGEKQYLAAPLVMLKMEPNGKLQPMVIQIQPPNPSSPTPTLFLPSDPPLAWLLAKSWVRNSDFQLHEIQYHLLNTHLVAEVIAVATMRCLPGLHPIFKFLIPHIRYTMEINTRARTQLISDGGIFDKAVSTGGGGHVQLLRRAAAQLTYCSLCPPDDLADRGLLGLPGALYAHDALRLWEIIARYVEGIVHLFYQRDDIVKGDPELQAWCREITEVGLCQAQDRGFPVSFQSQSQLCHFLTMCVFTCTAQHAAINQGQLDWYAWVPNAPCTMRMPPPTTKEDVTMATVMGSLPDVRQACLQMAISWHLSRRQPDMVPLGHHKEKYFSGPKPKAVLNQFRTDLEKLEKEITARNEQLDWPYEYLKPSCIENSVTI
#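 Purified human 12hLO at 150 nM in 25 mM Hepes, 0.01% Triton X-100, pH 7.0, preincubated 15 min at room temperature with compound. Reaction started with 40 uM arachidonic acid, 30 min at room temperature. Hydroperoxide measured by Fe-xylenol orange, 573/405 nm absorbance ratio.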
# ELG1 DNA repair: ELG1-dependent DNA repair inhibition | hit rate 2.3% among 330,000 | AID 504467 | HEK293T ELG1-luciferase reporter, luminescence, 16 h; DNA damage induced by 5-fluorouridine | Potency, µM (titrated, usually from 46.1 µM), for the others: at the top dose activity change, negative = inhibition, actives largely listed as inhibitors; note: nearly all actives have a fitted effect of over 55% in size
#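 HEK293T cells expressing luciferase-tagged ELG1 (2,000/well) received 5-Fluorouridine plus compound or DMSO for 16 hr at 37 °C. Luciferase was read by ONE-Glo luminescence after 30 min at room temperature.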
# Gal4-VP16 FLuc: Gal4-VP16 reporter inhibition counter-screen; Drosophila S2 Gal4-VP16 UAS-luciferase, luminescence, 20 h; Potency, µM (titrated, usually from 53.6 µM), for the others: at the highest dose activity, negative = inhibition, actives largely listed as inhibitors; hit rate 3.5% among 310,000; AID 2546;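 note: Gal4-VP16 expression switched on by copper sulfate through the metallothionein promoter; nearly all actives have a fitted effect of over 50% in size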
# DT40 TDP1 no CPT: qHTS for Inhibitors of human tyrosyl-DNA phosphodiesterase 1 (TDP1): qHTS in cells in absence of CPT; AID 686978, 2013; hit rate 15% among 420,000; DT40 Tdp1-/- hTDP1 cells, no CPT, ATP luminescence, 48 h; Potency, µM (titrated, usually from 46.2 µM), for inactives: top-dose activity change, negative = growth inhibition, most hits filed as inhibitors; note: nearly all actives have a fitted effect of over 55% in size
#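 Growth of hTDP1-complemented DT40 Tdp1-knockout cells is measured by ATP luminescence after at least 48 hr compound exposure at 37 °C, with DMSO substituting for the 20 nM CPT used in the parallel screen.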
# DT40 TDP1 CPT: growth inhibition of DT40 Tdp1-/-;hTDP1 cells with camptothecin (screen for TDP1 inhibitors) | Potency, µM (top dose mostly 46.2 µM), for inactives: at the highest dose activity change, negative = growth inhibition, most hits filed as inhibitors | hit rate 12% among 420,000 | chicken DT40 Tdp1-/-;hTDP1 cells + 20 nM CPT, ATP luminescence, 48 h | AID 686979; note: nearly all actives have a fitted effect of over 55% in size
#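 Chicken DT40 Tdp1-/- cells complemented with human TDP1, 400 cells/well, exposed to compounds plus 20 nM camptothecin for at least 48 h at 37 C; viability read as ATP content by CellTiter-Glo luminescence.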
# An asterisk follows results filed as active; ? = inconclusive; . = not tested or not shown; ! = not confirmed by another sample; [ ] = dose if it differs, or a comment. Calls come from the whole dose curve; as a rule, active = well fitted curve in the direction sought with a large enough effect; inconclusive = small, poorly fitted or top-dose-only effect, or another doubt; inactive = no such curve, though single readings can be large; an effect the other way counts as inactive or inconclusive. % is set by controls: 0 for no effect and ±100 for the full control effect; potency is the fitted concentration of half-maximal effect.
SMILES,RORg inh,12-LOX inh,ELG1 DNA repair,Gal4-VP16 FLuc,DT40 TDP1 no CPT,DT40 TDP1 CPT
C/C(=N\Nc1ccc([N+](=O)[O-])cc1[N+](=O)[O-])c1ccc(-n2nncc2C(C)(C)C)cc1,38%,-24%,10µM*,0%,13µM*,21µM*
Cc1cc(N2CCN(S(=O)(=O)c3ccc(Cl)c(C(F)(F)F)c3)CC2)nc(C(C)C)n1,.,-27%,.,.,.,.
CC1(C)ON(C2CCCCC2)[C@H]2c3nc4ccccc4n3C[C@H]21,14µM*,-2%,-4%,-1%,-23%,-21%
O=C(Cn1ccc2ccc(Cl)cc21)N1CCOCC1,.,12%,.,.,.,.
O=C(CCc1ccccc1)NC1(C(F)(F)F)C(=O)Nc2c1c(=O)[nH]c(=O)n2Cc1ccccc1 (stereo not given),.,-5%,.,.,.,.
CCN1CSC(=S)N(Cc2ccccc2)C1,10µM*,14%,-1%,10µM*,4.6µM*,2.6µM*
O=Cc1ccc(N2CCCC2)c([N+](=O)[O-])c1,16%,-11%,5%,2%,-23%,-7%
CC1(C)CC(=O)c2cnn(-c3nc4ccccc4[nH]3)c2C1,8.9µM*,27%,?,?,?,?
COc1ccc(NC(=O)C2=CC(c3ccc(OC)cc3)=NS(=O)(=O)N2C)cc1,?,33%,-12%,-7%,21µM*,?
COc1ccc(S(=O)(=O)N2CCOCC2)cc1NC(=O)Cc1ccsc1,.,-10%,2%,.,-5%,1%
CCn1c(-c2csc(-c3ccccc3)n2)n[nH]c1=S,2.5µM*,-20%,.,6.3µM*,-12%,-14%
Cc1ccc(S(=O)(=O)N2CCCCC2)cc1NC(=O)CSc1ccc2c(c1)OCCO2,3%,-12%,-26%,-17%,?,23µM*
CC(=O)Nc1ccc2c(c1)nc1n2CCN(C2CCCCC2)C1,-13%,-1%,?,0%,4%,6%
CC1Cc2ccccc2N1S(=O)(=O)c1nnc(NC(=O)c2ccccc2)s1 (stereo not given),.,-1%,.,.,?,?
COc1cccc(CNC(=O)c2cc3cc(C)ccc3[nH]2)c1,.,1%,.,.,.,.
CC1(c2ccc(O)cc2)NC(=O)N(c2ccccc2)N1 (stereo not given),25%,?,?,9%,2%,33%
CCCn1nc(C(=O)Nc2cc(C)ccc2OC)c2ccccc2c1=O,.,1%,.,.,.,.
CCN(CCCc1ccccc1)CCCc1ccccc1,11%,?,-20%,-9%,23µM*!,10µM*!
CCOc1ccc(S(=O)(=O)n2ccnc2CC)cc1C,.,-25%,.,.,.,.
COc1cc(/C(C)=N/NC(=S)NC(C)C)cc(OC)c1OC,3.2µM*,?,?,5µM*,1.2µM*,1.3µM*
O=C1c2cc(Cl)ccc2OC2(CCNCC2)C12CC(c1ccccc1)=NO2 (stereo not given),22%,-4%,11%,5%,16µM*,21µM*
CCCNC(=O)C1COC2(CCN(C(=O)c3ccc(F)cc3)CC2)N1C(=O)c1ccccc1 (stereo not given),.,61%,.,.,.,.
CCOc1ccccc1CNC(=O)C1CCN(c2nnc(N3CCCC3=O)s2)CC1,.,5%,.,.,.,.
COc1ccc(-c2cccc(NS(=O)(=O)c3cc(C)ccc3OC)c2)nn1,.,-17%,.,.,23µM*,16µM*
Cc1cccc(C(=O)N(CCc2ccccc2)Cc2ccccc2)c1[N+](=O)[O-],17%,133%,-12%,1%,7.3µM*,10µM*
SMILES,RORg inh,12-LOX inh,ELG1 DNA repair,Gal4-VP16 FLuc,DT40 TDP1 no CPT,DT40 TDP1 CPT
COc1cc(CN2CCC(C(=O)NC(c3ccc(F)cc3)c3ncccc3C)CC2)cc(OC)c1 (stereo not given),.,-15%,.,.,?,23µM*
Cc1ccc(NC(=O)c2ccc(Cl)cc2[N+](=O)[O-])nc1,-23%,-30%,0%,-2%,3.3µM*,3.3µM*
O=S(=O)(c1ccccc1)N1CCCC2(CC(c3ccccc3)=NO2)C1 (stereo not given),.,0%[6.33 µM],.,.,.,.
CC(C)NC(=O)C1(C)CCN1C(=O)Cc1ccc(-c2ccccc2)cc1 (stereo not given),.,2%,.,.,13µM*,16µM*
COc1cc([C@H]2c3[nH]c4ccccc4c3C[C@H]3C(=O)N4[C@@H](c5cc(OC)c(OC)c(OC)c5)c5[nH]c6ccccc6c5C[C@H]4C(=O)N23)cc(OC)c1OC,?,.,-13%,10µM*,2.9µM*,4.6µM*
O[C@H]1CC[C@@H](Cc2cc(-c3ccc(F)cc3)on2)O[C@@H]1CNCc1ccccc1Cl,.,11%[176 µM],.,.,.,.
CN1CCc2c(OCC(=O)N3CCC(Cc4ccccc4)CC3)cccc2C1=O,45%,-6%,9.2µM*,-15%,18µM*,21µM*
Cc1ccc(Cn2ncc(Cl)c(Cl)c2=O)cc1,?,0%,?,?,3.3µM*,5.2µM*
Cc1cccc(CNC(=O)C2CCN(c3nnc(-n4c(C)ccc4C)s3)CC2)c1,.,-4%,.,.,16µM*,?
Cc1cccc(NC(=O)CSc2nc3sc(C)cc3c(=O)n2C)c1,.,?,.,.,23µM*,?
COc1ccc(C(=O)NCC(c2ccc(N(C)C)cc2)N2CCOCC2)cc1 (stereo not given),.,-5%,.,.,10µM*,7.3µM*
CCOC(=O)Cc1csc(NC(=O)CSc2ncnc3c2cnn3-c2ccc(OC)cc2)n1,17%,29%,?,-11%,15µM*,?
CC(C)c1cccc(NC(=O)CC2(C(=O)O)CCCC2)c1,.,-5%,.,.,.,.
Cc1ccc2c(C)nc(/N=C(\N)NC(=O)N3c4ccccc4Sc4ccccc43)nc2c1,-2%,?,6%,-3%,21µM*,?
COCCOc1ccc(C(=O)N[C@@H]2CN(C(=O)Nc3cccc(OC)c3)CCC[C@H]2O)cc1,.,-12%,.,.,.,.
COc1cc(NC(=O)c2cc3cc4cc(OC)ccc4nc3o2)cc(OC)c1,.,-21%,.,.,?,-25%
CC(=O)c1cc2c(cc1N/C(=N/S(=O)(=O)c1ccc(C)cc1)c1ccc(Cl)cc1)OCO2,27%,?,9%,7%,-1%,?
COc1cc(/C=N/N=C2/NC(=O)C(CC(=O)O)S2)ccc1OCc1ccc(Cl)cc1 (stereo not given),?,-16%,?,-2%,-1%,-1%
OC1(c2nc(Nc3cccc(C(F)(F)F)c3)n[nH]2)CCOCC1,.,8%[176 µM],.,.,.,.
COc1cc(C(=O)NCCN2C(=O)S/C(=C\c3ccc(F)cc3)C2=O)ccc1OCC(=O)N1CCOCC1,-10%,.,7%,-5%,15µM*,16µM*
CC(C)(C)OC(=O)CC1(C#N)c2ccccc2C(Br)=CN1C(=O)c1ccccc1 (stereo not given),.,-7%,-1%,.,16µM*,?
Cc1cc(=O)oc2cc(OCC(=O)N(C)CCOc3ccc(Br)cc3)ccc12,.,-10%,.,.,.,.
O=C(CCl)N(c1ccccc1)C1CCS(=O)(=O)C1 (stereo not given),18µM*,5%,?,?,8.2µM*,8.2µM*

# From PubChem
